# Shown are actives, neighbours in structure and some others; about 19% of the full set was active somewhere.
# SW480 rereplic – DNA re-replication induction in SW480 cells | SW480 DNA re-replication, Hoechst DNA content imaging, 48 h | actives 1.8% (n = 340,000) | Potency, µM (doses to about 46.1 µM), for the others: top-dose re-replication activation, actives largely listed as activators; further: potency means the concentration at half of the fitted maximal effect; % of control where 0% means no effect; nearly all actives have a fitted effect of over 55% in size
#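 Compounds, transferred as 23 nL by pin tool, were incubated with cells for 48 hr; DNA content per nucleus was then quantified by Hoechst staining and fluorescence plate imaging.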
# DT40 TDP1 no CPT – qHTS for Inhibitors of human tyrosyl-DNA phosphodiesterase 1 (TDP1): qHTS in cells in absence of CPT. DT40 Tdp1-/- hTDP1 cells, no CPT, ATP luminescence, 48 h. Potency, µM (series often up to 46.2 µM), inactives show at the top dose activity change, negative = growth inhibition, hits mostly inhibitors. actives 15% (n = 420,000). AID 686978, 2013; further: potency means the concentration at half of the fitted maximal effect; on the % scale 0 is the no-effect control and ±100 the full control effect; nearly all actives have a fitted effect of over 55% in size
#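 Compound effects on proliferation are scored in DT40 Tdp1-/-;hTDP1 cells in the absence of CPT. ATP levels (CellTiter-Glo luminescence) are recorded after a ≥48 hr, 37 °C incubation.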
# MCF10A rereplic – DNA re-replication induction in MCF 10a cells | Potency, µM (highest dose often 46.1 µM), for the others: at the top dose activity, positive = re-replication, actives largely listed as activators | MCF 10A DNA re-replication, Hoechst nuclear intensity, 48 h | AID 624296 | actives 2.9% (n = 350,000); further: potency means the concentration at half of the fitted maximal effect; % of control where 0% means no effect; nearly all actives have a fitted effect of over 50% in size
# Chronic BCR inh – inhibitors of chronic active B-cell receptor signaling. ABC-DLBCL IkBa-CBG/CBR reporter, luminescence ratio, 4 h. actives 0.05% (n = 340,000). Potency, µM (doses to about 46.1 µM), inactives show top-dose activity change, negative = inhibition, usual class: inhibitors; active means well fitted inhibition curve with a large enough effect in the signal ratio, with a control signal flat, not every such curve was filed as active; inconclusive means small, poorly fitted or top-dose-only effect, or effect the other way, or a change in a side signal; the % refers to the signal ratio;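 further: potency means the concentration at half of the fitted maximal effect; plate controls were basal doxycycline-induced cells for no effect and cells given 10 µM MG132 for full effect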
#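 TMD8 ABC-DLBCL cells carrying doxycycline-inducible green luciferase fused to IkappaBalpha plus unfused red luciferase were exposed to compounds (up to 46 uM) for 4 hrs at 37C. Activity came from the overlap-corrected green/red luminescence ratio.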
# IL1B secr inh – inflammasome signaling inhibition, IL-1 beta readout; actives 4.7% (n = 360,000); activity change, % at 57.5 µM; THP-1 LPS/ATP IL-1B secretion, AlphaLISA, 16 h; stronger effect = lower value; in the data active means activity change below about -50%; inconclusive means mostly about -30% to -49%; further: on the % scale 0 is the no-effect control and ±100 the full control effect
#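 THP-1 cells pretreated 1 hr with compounds (up to 57.5 uM final), then stimulated with LPS (250 ng/mL final) plus ATP (1.25 mM final); secreted IL-1B measured by AlphaLISA after 16 hr, decreased signal indicating inhibition.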
# TDP1 cell CPT – growth inhibition of DT40 Tdp1-/-;hTDP1 cells with camptothecin (screen for TDP1 inhibitors); chicken DT40 Tdp1-/-;hTDP1 cells + 20 nM CPT, ATP luminescence, 48 h; Potency, µM (top dose mostly 46.2 µM), inactives show at the highest dose activity change, negative = growth inhibition, actives largely listed as inhibitors; actives 12% (n = 420,000); further: potency means the concentration at half of the fitted maximal effect; on the % scale 0 is the no-effect control and ±100 the full control effect; nearly all actives have a fitted effect of over 55% in size
#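 Chicken DT40 Tdp1-/- cells complemented with human TDP1, 400 cells/well, exposed to compounds plus 20 nM camptothecin for at least 48 h at 37 C; viability read as ATP content by CellTiter-Glo luminescence.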
# Starred values were filed as active, the others as inactive; ? = inconclusive; . = no result shown; [ ] = dose if it differs, or a comment. Unless noted, the call rests on the fitted dose curve; in most records, active means well fitted curve in the direction sought with a large enough effect; inconclusive means small, poorly fitted or top-dose-only effect, or another doubt; inactive means no such curve, though single readings can be large; an effect the other way counts as inactive or inconclusive.
SMILES,SW480 rereplic,DT40 TDP1 no CPT,MCF10A rereplic,Chronic BCR inh,IL1B secr inh,TDP1 cell CPT
COc1ccccc1CC(=O)N1CCN(c2ccccc2F)CC1,-11.4%,?,11.6%,1.0%,-8.9,-0.7%
C/C(=C\c1ccccc1F)C(=O)c1c(C)cc(C)[nH]c1=O,-1.0%,-17.4%,-38.6%,-2.5%,-67.6*,-23.8%
O=C(NCCc1ccc(Cl)cc1)c1ccc(CSCc2cccc(Cl)c2)o1,.,?,.,1.4%,.,?
Cc1c(/C=N\NC(=O)C2COc3ccc(C(C)(C)C)cc3O2)c2ccccc2n1C (configuration not stated),-0.5%,?,?,5.9%,-18.5,?
COCCOC(=O)c1c(C)oc2c1cc(NS(=O)(=O)c1ccc(Cl)c(C)c1)c1ccccc12,.,23.1µM*,.,.,.,?
CCCS/C(N)=N/N=C/c1cc(C)ccc1O,?,0.82µM*,?,?,-51.2*,0.731µM*
COc1cc(C(=O)OCC2CC(c3ccccc3)=NO2)cc(OC)c1OC (configuration not stated),0.1%,?,6.8%,0.2%,-10.6,-4.3%
COc1ccc(CC(NC(C)=O)C(=O)NC2CCN(c3ncccc3[N+](=O)[O-])CC2)cc1 (configuration not stated),-42.3%,0.7%,?,-3.8%,-10.5,-14.5%
CCN(Cc1ccccc1)S(=O)(=O)c1ccc(C(=O)Nc2nnc(C)o2)cc1,?,?,0.7%,?,69.9,23.1µM*
CCc1ccc(C2=CC(c3cccc(C)c3)n3c(nc4ccccc43)N2)cc1 (configuration not stated),.,2.59µM*,.,?,.,?
CCn1c(-c2cccc(OC)c2)nc2cc(NC(C)=O)cc(C(=O)N3CCC[C@H]3C(=O)OC)c21,.,4.9%,.,.,.,-1.9%
Cc1ccc(Nc2c(-c3ccc(N4CCOCC4)cc3)nc3ncccn23)c(C)c1,-1.7%,16.4µM*,-1.5%,-1.9%,?,?
O=C(NCc1ccc(Cl)cc1)c1ccc(CS(=O)Cc2cccc(Cl)c2)o1 (configuration not stated),0.9%,?,9.4%,0.6%,-24.8,?
COc1ccc(S(=O)(=O)N(C)C[C@H]2Oc3c(NS(=O)(=O)c4cn(C)cn4)cccc3C(=O)N([C@H](C)CO)C[C@@H]2C)cc1,-2.2%[9.22 µM],3.0%,-8.4%,-3.2%,18.9,19.6%
Cc1ccc(S(=O)(=O)NC(C)(C)C)cc1C(=O)OC(C)C(=O)NC1CC1 (configuration not stated),-8.0%,3.9%,-0.4%,-0.6%,11.6,3.1%
CC[C@]1(C(=O)OC)[C@H]2C(=O)N(Cc3ccccc3)C(=O)[C@H]2[C@H]2CN=C(SCC(=O)c3ccccc3)N21,?,?,1.9%,-7.2%,0.0,?
COc1ccc(OC)c(S(=O)(=O)N2Cc3ccccc3CC2C(=O)Nc2ccc(C(C)=O)cc2)c1 (configuration not stated),.,10.3µM*,.,.,.,?
O=C1Nc2ccc(Cl)cc2/C1=C/C1CC=CCC1 (configuration not stated),?,?,?,?,-90.1*,?
Cc1ccc(S(=O)(=O)N(CC(=O)Nc2cccnc2)c2cccc([N+](=O)[O-])c2)cc1,?,11.6µM*,23.1µM*,-0.2%,-8.3,?
Cc1c(NC(=O)c2cccnc2Cl)c(=O)n(-c2ccccc2)n1C,-0.4%,-10.5%,-0.9%,-0.3%,12.8,32.9%
COCCn1c(-c2ccc(Cl)cc2)cnc1SCC(=O)NCCc1ccc(OC)c(OC)c1,-1.4%,?,-7.2%,-9.3%,?,20.6µM*
O=C(CCC(=O)N1CCN(C2CCCC2)CC1)Nc1nnc(C(F)(F)F)s1,3.0%,13.5%,5.2%,9.6%,0.0,13.3%
O=C(Cn1nnc(-c2ccccc2)n1)N/N=C/c1cccc([N+](=O)[O-])c1O,?,20.6µM*,7.5%,4.3%,124.4,?
CCc1nc(N2CCC3(CC2)OCCO3)c2nnn(Cc3ccccc3)c2n1,-0.7%,?,0.8%,-16.9%,?,-14.7%
O=S(=O)(O)c1ccc(N2N=C(c3ccccc3)CC2c2ccccc2)cc1 (configuration not stated),14.6µM*,0.4%,15.2%,22.0%,-3.8,-1.9%
SMILES,SW480 rereplic,DT40 TDP1 no CPT,MCF10A rereplic,Chronic BCR inh,IL1B secr inh,TDP1 cell CPT
CCc1ccc(Nc2nc3ccccc3nc2NS(=O)(=O)c2ccccc2)cc1,.,20.6µM*,.,.,.,16.4µM*
COC(=O)[C@]1(Cc2ccccc2)N[C@H](CN(C)S(=O)(=O)c2ccc(-c3ccccc3)cc2)[C@@H]2C(=O)N(C)C(=O)[C@@H]21,?,20.6µM*,0.1%,1.6%,-18.0,25.9µM*
OCC[C@@H]1C[C@H](O)[C@@H](O)[C@]2(OCc3ccc(CO)cc32)O1,.,3.6%,.,.,3.0,-3.1%
O=C(CSc1nc2cc(S(=O)(=O)N3CCOCC3)ccc2o1)Nc1c(F)cccc1F,-1.1%,20.6µM*,-0.1%,0.1%,-0.3,20.6µM*
CC(CC(=O)Nc1ccc2c(c1)c(=O)n(C)n2-c1cccs1)c1ccccc1 (configuration not stated),.,11.6µM*,.,.,28.3,13µM*
COCCCNS(=O)(=O)c1cc2c3c(c1)C(C)C(=O)N3CCC2 (configuration not stated),-4.0%,-22.5%,-7.6%,8.5%,0.0,-3.7%
Cc1cccc(C)c1-n1nnnc1C1(C)CCC(=O)N1Cc1cccc(C(F)(F)F)c1 (configuration not stated),.,23.1µM*,.,.,29.9,23.1µM*
OCC[N+]1(CCc2ccccc2)CCOCC1,.,-7.6%,.,.,.,-13.1%
Cc1nn(C)c(Cl)c1NC(=O)OCc1ccc(F)cc1,17.8%,16.4µM*,-185.4%[0.0737 µM],?,9.4,?
CCN(CC)c1ccc(NC(=O)C2CC(=O)N(Cc3ccccc3)C2)cc1 (configuration not stated),5.8%,11.6µM*,-0.5%,-9.5%,-6.9,?
COc1ccccc1CNc1cc(-c2ccccc2Cl)ncn1,.,14.6µM*,.,.,.,16.4µM*
Cc1c(O)ccc2c(CC(=O)N[C@@H](Cc3ccccc3)C(=O)O)cc(=O)oc12,?,-17.7%,23.1µM*,-0.6%,-6.6,6.6%
CC(C)Nc1nc(NCCN2CCCC2)c2sc(-c3ccccc3)cc2n1,.,13µM*,.,.,.,6.51µM*
Cc1ccc(-c2nc3c(Cl)cc(C(F)(F)F)cn3c2Cc2cccc(F)c2)cc1,.,?,.,.,10.1,?
Cc1ccc(OCCn2c(SCCO)nc3c(N)ncnc32)cc1,?,?,-0.8%,-19.9%,0.0,?
C/C(=N/NC(=O)CCC(=O)Nc1ccc(Br)cc1)c1ccc(Br)cc1,-2.3%,?,1.7%,-3.7%,18.3,-15.0%

# Source: PubChem (National Center for Advancing Translational Sciences (NCATS))
